# According to PubChem BioAssay:
# Active and inactive are the calls of the source. Unless noted, no stated cut-off is given here; in the data, active means inhibition above about 80%; inactive means the rest.
# How the values were obtained:
# [1] = viability loss with induced miR-34 in A549 – imaging, A549 dox-inducible miR-34, nuclei and caspase counts, primary screen (AID 1347080;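 active means compounds whose cell count with miR-34 switched on is under 0.7 times the count with it off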); details: A549 miR-34 inducible, Hoechst nuclei count, 48 h
# [2] = MELAS cybrid and Rieske KO viability enhancers – cell-based, MELAS cybrids, Rieske KO mouse fibroblasts, CellTiter-Glo, primary screen (AID 1508586;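 active means mean z-score across replicates of 1.96 or higher in either the MELAS or the Rieske mutant cell line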;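 further: z relative to plate mean and SD of compound and empty wells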); details: low glucose
# [3] = growth inhibition, single agent or in combination, cell-based, chromothripsis tumors, cisplatin or BGB combos (AID 1671449); details: LFS_MB_P medulloblastoma cells;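 further: cells exposed for 96 hours; 0% = vehicle DMSO and 100% = killing by high DMSO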
# [4] = growth inhibition, single agent and combos, cell-based, chromothripsis tumors, cisplatin or BGB combos (AID 1671450); details: HDN33 neuroblastoma cells, stronger effect = higher value;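 further: cells exposed to compound for four days; 0% = vehicle DMSO and 100% = cell killing by high DMSO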
# [5] = growth inhibition, single agents and combos, ICB984, cell-based, cisplatin or BGB combos, synergistic combos for chromothripsis tumors (AID 1671451; call rule not given here;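 further: cells exposed for 96 hours before readout; 0% = vehicle DMSO and 100% = killing by high DMSO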); details: ICB984 medulloblastoma cells, drug combinations, stronger effect = higher value
# [6] = growth inhibition, single agents and combos, LFS_MB_1R, cell-based, cisplatin or BGB combos, synergistic combos for chromothripsis tumors (AID 1671452); details: LFS_MB_1R medulloblastoma cells, stronger effect = higher value;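 further: cells exposed for 96 hours before readout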
# [7] = growth inhibition, single agents and combos, HTB85, cell-based, BGB or cisplatin IC20 combos, synergistic combos for chromothripsis tumors (AID 1671453); details: HTB85 osteosarcoma cells, drug combinations, stronger effect = higher value;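 further: cells exposed for 96 hours before readout; 0% = vehicle DMSO and 100% = high DMSO killing control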
# [8] = growth inhibition, single agents and combos, CRL2098, cell-based, BGB or cisplatin IC20 combos, synergistic combos for chromothripsis tumors (AID 1671454); details: CRL2098 osteosarcoma cells, drug combinations, stronger effect = higher value;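 further: cells exposed for 96 h before readout; 0% = vehicle DMSO and 100% = killing by high DMSO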
# [9] = growth inhibition, single agents and combos, HD-MB03, cell-based, BGB or cisplatin IC20 combos, synergistic combos for chromothripsis tumors (AID 1671455; in the data active means inhibition above about 83%;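 further: 0% = vehicle DMSO and 100% = high DMSO as cytotoxic control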); details: HD-MB03 medulloblastoma cells, stronger effect = higher value
# [10] = growth inhibition, single agents and combos, UWB1.289, cell-based, BGB or cisplatin combos, synergistic combos for chromothripsis tumors (AID 1671456); details: UWB1.289 ovarian carcinoma cells, stronger effect = higher value;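 further: cells exposed to compound for four days; 0% = vehicle DMSO and 100% = killing by high DMSO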
# [11] = growth inhibition, single agents and combos, LFS_MB_2R, cell-based, cisplatin combos, synergistic combos for chromothripsis tumors (AID 1671457); details: LFS_MB_2R medulloblastoma cells, stronger effect = higher value;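 further: cells exposed to compound for four days before readout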
# [12] = growth inhibition, MDA-MB-436, cell-based, BGB or cisplatin combos, synergistic combos for chromothripsis tumors (AID 1671458; call rule not given here;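 further: cells exposed for 96 hours; 0% = vehicle DMSO and 100% = killing by high DMSO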); details: MDA-MB-436 breast carcinoma growth inhibition, drug combinations, stronger effect = higher value
# [13] = UWB1.289_BRCA1 ovarian cancer growth, cell-based, BGB or cisplatin combinations (AID 1671459); details: UWB1.289 BRCA1 ovarian carcinoma, drug combinations, stronger effect = higher value
# [14] = drug combination toxicity in non-malignant astrocytes – cell-based, BGB or cisplatin IC20 combos, cytotoxicity control for chromothriptic childhood tumor combination screen (AID 1671460); details: Human astrocytes, viability inhibition, drug combinations, at 0.5 µM, stronger effect = higher value;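 further: cells exposed to compounds for 96 hours before viability readout; 0% = vehicle and 100% = killing control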
# [15] = BT084 cell growth, single and combined drugs, ICGC_MB145, cisplatin and BGB IC40 combos (AID 1671461); details: BT084 medulloblastoma cells, drug combinations, stronger effect = higher value;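 further: cells exposed to drugs for 96 hours; 0% = vehicle DMSO and 100% = high DMSO full killing control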
# [16] = RCMB18 cell growth, single agent and combined, cisplatin and BGB IC40 combos (AID 1671462); details: RCMB18 medulloblastoma cells, stronger effect = higher value;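 further: cells exposed to compound for four days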
# [17] = CRL1545 cell growth, single agent and combined, cisplatin and BGB IC20 combos (AID 1671464); details: CRL1545 osteosarcoma cells, stronger effect = higher value;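 further: cells exposed to compound for 96 hours before readout; 0% = vehicle DMSO and 100% = high DMSO killing control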
# [18] = measured here: combination with BGB IC40, at 0.05 µM
# [19] = measured here: with BGB IC20 combination, at 0.5 µM
# [20] = measured here: with cisplatin IC20 combination, at 0.5 µM
# [21] = measured here: combination with cisplatin, at 0.5 µM
# [22] = measured here: combination with cisplatin, at 5 µM
smiles,measurement,setting,value
Cc1cc(C)c(Nc2ccnc(Nc3ccc(C#N)cc3)n2)c(C)c1,fold change,"[1]; stronger effect = lower value, cell number ratio, induced over uninduced",0.923 (inactive)
same,fold change,[1]; measured here: relative caspase fold change +Dox/-Dox,0.624
same,cell count,"[1]; measured here: total cells with miR-34 induction, stronger effect = lower value",2390
same,cell count,[1]; measured here: total cells without miR-34 induction,2590
same,z-score,"[2]; MELAS cybrid survival, CellTiter-Glo 48 h, stronger effect = higher value",0.0317 (inactive)
same,z-score,"[2]; Rieske KO mouse fibroblast survival, CellTiter-Glo 72 h",0.105
same,inhibition,"[3]; at 0.5 µM, stronger effect = higher value",-1.98% (inactive)
same,inhibition,"[3]; measured here: combination with BGB IC20, at 0.005 µM",-30.5%
same,inhibition,"[3]; measured here: combination with BGB IC40, at 0.005 µM",-59.6%
same,inhibition,[3]; [18],-34.5%
same,inhibition,"[3]; measured here: combination with cisplatin, at 0.5 µM, stronger effect = higher value",-3.17%
same,inhibition,"[3]; measured here: combination with cisplatin, at 5 µM, stronger effect = higher value",-40.8%
same,inhibition,"[4]; BGB combo, at 5 µM",15.1%
same,inhibition,[4]; at 0.5 µM,0.3% (inactive)
same,inhibition,"[4]; cisplatin combo, at 5 µM",3.99%
same,inhibition,[4]; [19],-2.53%
same,inhibition,[4]; [20],7.83%
same,inhibition,"[4]; single agent, at 5 µM",42.2%
same,inhibition,"[5]; BGB IC20 combo, at 0.005 µM",-14.3%
same,inhibition,"[5]; BGB IC40 combo, at 0.005 µM",-27.4%
same,inhibition,"[5]; BGB IC40 combo, at 0.05 µM",-8.56%
same,inhibition,[5]; at 0.5 µM,-22.9% (inactive)
same,inhibition,"[5]; cisplatin combo, at 0.05 µM",-14.1%
same,inhibition,"[5]; cisplatin combo, at 0.5 µM",-41.4%
same,inhibition,"[5]; cisplatin combo, at 5 µM",-46.6%
same,inhibition,"[5]; measured here: 5 uM single agent, at 5 µM",-22%
same,inhibition,[6]; at 0.5 µM,-25.5% (inactive)
same,inhibition,[6]; [18],-43.1%
same,inhibition,[6]; [21],-56.3%
same,inhibition,[6]; [22],-12.2%
same,inhibition,[7]; at 0.5 µM,-1.97% (inactive)
same,inhibition,"[7]; measured here: with BGB IC20, at 0.5 µM",4.79%
same,inhibition,"[7]; measured here: with BGB IC20, at 5 µM",40.8%
same,inhibition,"[7]; measured here: with cisplatin IC20, at 0.5 µM",-20.5%
same,inhibition,"[7]; measured here: with cisplatin IC20, at 5 µM",9.74%
same,inhibition,"[7]; single agent, at 5 µM",50.9%
same,inhibition,[8]; at 0.5 µM,-8.33% (inactive)
same,inhibition,"[8]; measured here: combination with BGB at IC20, at 0.5 µM",-39%
same,inhibition,"[8]; measured here: combination with cisplatin at IC20, at 0.5 µM",10.4%
same,inhibition,[9]; at 0.5 µM,-17.9% (inactive)
same,inhibition,"[9]; measured here: combo with BGB at IC20, at 0.5 µM",-21.5%
same,inhibition,"[9]; measured here: combo with cisplatin at IC20, at 0.5 µM",-28.7%
same,inhibition,[10]; at 0.5 µM,-2.26% (inactive)
same,inhibition,"[10]; measured here: inhibition with BGB combination, at 0.05 µM",-10.8%
same,inhibition,"[10]; measured here: inhibition with cisplatin combination, at 0.05 µM",-7.91%
same,inhibition,[11]; at 0.5 µM,-18.5% (inactive)
same,inhibition,[11]; [21],-29.8%
same,inhibition,[11]; [22],-25.8%
same,inhibition,[12]; at 0.5 µM,-14.9% (inactive)
same,inhibition,"[12]; measured here: BGB combination, at 0.5 µM",-9.41%
same,inhibition,"[12]; measured here: BGB combination, at 5 µM",25.9%
same,inhibition,"[12]; measured here: cisplatin combination, at 0.5 µM",-36.7%
same,inhibition,"[12]; measured here: cisplatin combination, at 5 µM",45.4%
same,inhibition,"[13]; BGB combination, concentration series, at 5 µM",69.3%
same,inhibition,[13]; at 0.5 µM,-2.68% (inactive)
same,inhibition,"[13]; cisplatin combination, concentration series, at 5 µM",45%
same,inhibition,[14],11.9% (inactive)
same,inhibition,[14]; measured here: combo with BGB IC20,11.7%
same,inhibition,[14]; measured here: combo with cisplatin IC20,9.36%
same,inhibition,[15]; at 0.5 µM,8.57% (inactive)
same,inhibition,"[15]; cisplatin combination, at 0.5 µM",-23.4%
same,inhibition,"[15]; cisplatin combination, at 5 µM",-181%
same,inhibition,"[15]; measured here: BGB IC40 combination 0.05 uM, at 0.05 µM",-32.7%
same,inhibition,"[15]; single agent, at 5 µM",2.56%
same,inhibition,[16]; at 0.5 µM,-10.9% (inactive)
same,inhibition,"[16]; cisplatin combo, at 5 µM",-30.4%
same,inhibition,"[16]; measured here: BGB IC40 combination, at 0.05 µM",-21.8%
same,inhibition,[16]; [21],-16.3%
same,inhibition,"[16]; single agent, at 5 µM",17.4%
same,inhibition,[17]; at 0.5 µM,11.1% (inactive)
same,inhibition,[17]; [19],-10.9%
same,inhibition,[17]; [20],20.9%
same,inhibition,"[17]; single agent, at 0.05 µM",-17.9%
same,inhibition,"[17]; single agent, at 5 µM",56.2%
